Laboratory results reported in PubChem BioAssay (NCATS).
Records with an inconclusive call do not appear. Calls of active or inactive are those of the source. Calls come from the whole dose curve; as a rule, active = well fitted curve in the direction sought with a large enough effect; inconclusive = small, poorly fitted or top-dose-only effect, or another doubt; inactive = no such curve, though single readings can be large; an effect the other way counts as inactive or inconclusive. Where a SMILES comes first, the peptide text is derived from it.

Key:
[1] = system: NIH3T3; assay: qHTS assay to identify novel small-molecules to repurpose for Merkel cell carcinoma treatment (AID 1296009); details: MCC and control cell lines, CellTiter-Glo viability, 72 h; at 44.8 µM (top of the series) unless noted; note: nearly all actives have a fitted effect of over 60% in size
Procedure, shortened: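 72 hr, 37 degree celsius; NPC 8-pt / MIPE 11-pt dose response; compound pinned in DMSO; CellTiter-Glo, 10 min RT, luminescence; normalized to no-cell and DMSO controls.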

[2] = system: C33A; assay: Primary qHTS to identify gynecologic anti-cancer compounds using libraries of approved drugs and bioactive compounds (AID 1345084); details: Gynecologic cancer cell panel viability, ATPlite luminescence, 48 h; series mostly up to 57.5 µM; note: % is set by controls: 0 for no effect and ±100 for the full control effect; nearly all actives have a fitted effect of over 55% in size
Procedure, shortened: (§1)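 48 h compound exposure at 37 C, 5% CO2; five-point qHTS. ATPlite luminescence readout of cell ATP.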

[3] = system: CAOV3; assay: as above; details: Gynecologic cancer cell panel viability, ATPlite luminescence, 48 h; series mostly up to 57.5 µM
Procedure, shortened: as §1

[4] = system: CASKI; assay: as above; details: Gynecologic cancer cell panel viability, ATPlite luminescence, 48 h; series mostly up to 57.5 µM
Procedure, shortened: as §1

[5] = system: Es-2; assay: as above; details: Gynecologic cancer cell panel viability, ATPlite luminescence, 48 h; series mostly up to 57.5 µM
Procedure, shortened: as §1

[6] = system: HeLa; assay: as above; details: Gynecologic cancer cell panel viability, ATPlite luminescence, 48 h; series mostly up to 57.5 µM
Procedure, shortened: as §1

[7] = system: Hek293T; assay: as above; details: Gynecologic cancer cell panel viability, ATPlite luminescence, 48 h, control line for the selectivity index; series mostly up to 57.5 µM
Procedure, shortened: as §1

[8] = system: JEG-3; assay: as above; details: Gynecologic cancer cell panel viability, ATPlite luminescence, 48 h; series mostly up to 57.5 µM
Procedure, shortened: as §1

[9] = system: OV90; assay: as above; details: Gynecologic cancer cell panel viability, ATPlite luminescence, 48 h; series mostly up to 57.5 µM
Procedure, shortened: as §1

[10] = system: PA-1; assay: as above; details: Gynecologic cancer cell panel viability, ATPlite luminescence, 48 h; series mostly up to 57.5 µM
Procedure, shortened: as §1

[11] = system: Tov-21-G; assay: as above; details: Gynecologic cancer cell panel viability, ATPlite luminescence, 48 h; series mostly up to 57.5 µM
Procedure, shortened: as §1

[12] = system: Tov112D; assay: as above; details: Gynecologic cancer cell panel viability, ATPlite luminescence, 48 h; series mostly up to 57.5 µM
Procedure, shortened: as §1

[13] = system: SKOV3; assay: as above; details: Gynecologic cancer cell panel viability, ATPlite luminescence, 48 h; series mostly up to 57.5 µM
Procedure, shortened: as §1

COc1ccc(C(=O)O[C@H]2CC(C)=CC[C@@]3(C)[C@@H](OC(C)=O)C[C@@](O)(C(C)C)[C@H]23)cc1
inactive: outcome [1] inactive [at 17.4 µM] | Potency [2] | Potency [3] | Potency [4] | Potency [5] | Potency [6] | Potency [7] | Potency [8] | Potency [9] | Potency [10] | Potency [11] | Potency [12]

C[C@@H]1O[C@@H](O[C@@H]2[C@@H](O)[C@H](O[C@@H]3[C@@H](O)[C@@H](O)[C@H](O[C@H]4[C@H](OC(=O)[C@]56CCC(C)(C)C[C@H]5C5=CCC7[C@@]8(C)C[C@H](O)[C@H](O[C@@H]9O[C@@H](C)[C@H](O)[C@@H](O)[C@H]9O)[C@@](C)(CO)C8CC[C@@]7(C)[C@]5(C)C[C@H]6O)O[C@H](C)[C@H](O)[C@@H]4O)O[C@H]3C)OC[C@H]2O)[C@H](O)[C@H](O)[C@H]1O (stereo not given in full)
inactive: outcome [1] inactive [at 9.27 µM] | activity change, negative = cytotoxicity [2] 1.27% [at 6.55 µM] | activity change, negative = cytotoxicity [3] 7.84% [at 6.55 µM] | activity change, negative = cytotoxicity [4] 0.934% [at 6.55 µM] | activity change, negative = cytotoxicity [5] -4.41% [at 6.55 µM] | activity change, negative = cytotoxicity [6] 3.33% [at 6.55 µM] | activity change, negative = cytotoxicity [7] 5.23% [at 6.55 µM] | activity change, negative = cytotoxicity [8] 1.34% [at 6.55 µM] | activity change, negative = cytotoxicity [9] 4.8% [at 6.55 µM] | activity change, negative = cytotoxicity [10] 7.81% [at 6.55 µM] | activity change, negative = cytotoxicity [11] -0.124% [at 6.55 µM] | activity change, negative = cytotoxicity [12] 9.68% [at 6.55 µM]

C[C@H]1[C@H](C)CC[C@]2(C(=O)O)CC[C@]3(C(=O)O)C(=CCC4[C@@]5(C)CC[C@H](O[C@@H]6O[C@H](C)[C@@H](O)[C@H](O)[C@H]6O)C(C)(C)C5CC[C@]43C)[C@H]12 (stereo not given in full)
inactive: outcome [1] inactive [at 17.4 µM] | Potency [2] | Potency [3] | Potency [4] | Potency [5] | Potency [6] | Potency [7] | Potency [8] | Potency [9] | Potency [10] | Potency [11] | Potency [12]

C=C(C(=O)O)[C@@H]1CC=C2CCC[C@H](C)[C@@]2(C)C1
inactive: outcome [1] | Potency [2] | Potency [3] | Potency [4] | Potency [5] | Potency [6] | Potency [7] | Potency [8] | Potency [9] | Potency [10] | Potency [11] | Potency [12]

C[C@@H](O)[C@H](N)C(=O)N1CCC[C@H]1C(=O)N1CCC[C@H]1C(=O)N[C@H](C(N)=O)[C@@H](C)O (H-TPPT-NH2)
inactive: outcome [1] inactive [at 9.27 µM] | activity change, negative = cytotoxicity [2] 10.5% [at 11.6 µM] | activity change, negative = cytotoxicity [3] 3.79% [at 11.6 µM] | activity change, negative = cytotoxicity [4] 7.08% [at 11.6 µM] | activity change, negative = cytotoxicity [5] -3.74% [at 11.6 µM] | activity change, negative = cytotoxicity [6] 8.64% [at 11.6 µM] | activity change, negative = cytotoxicity [7] 17.1% [at 11.6 µM] | activity change, negative = cytotoxicity [8] -0.985% [at 11.6 µM] | activity change, negative = cytotoxicity [9] -0.207% [at 11.6 µM] | activity change, negative = cytotoxicity [10] -4.12% [at 11.6 µM] | activity change, negative = cytotoxicity [11] 0.205% [at 11.6 µM] | activity change, negative = cytotoxicity [12] 6.35% [at 11.6 µM]

COC(=O)[C@H](OC(C)=O)[C@H]1C(C)(C)C(=O)[C@H]2CC3=C4CC(=O)O[C@@H](c5ccoc5)[C@]4(C)CCC3[C@@]1(C)C2=O (stereo not given in full)
inactive: outcome [1] inactive [at 17.4 µM] | Potency [2] | Potency [3] | Potency [4] | Potency [5] | Potency [6] | Potency [7] | Potency [8] | Potency [9] | Potency [13] | Potency [11] | Potency [12]

Cc1cc(N2CCCCC2)nc2ccccc12
inactive: outcome [1] | Potency [2] | Potency [3] | Potency [4] | Potency [5] | Potency [6] | Potency [7] | Potency [9] | Potency [10] | Potency [11] | Potency [12]

CC(=O)OCC1=C[C@H](O)[C@@H]2C(C(=O)O)=CO[C@@H](O[C@@H]3O[C@H](CO)[C@@H](O)[C@H](O)[C@H]3O)[C@H]12
inactive: outcome [1] inactive [at 17.4 µM] | Potency [2] | Potency [3] | Potency [4] | Potency [5] | Potency [6] | Potency [7] | Potency [8] | Potency [9] | Potency [10] | Potency [11] | Potency [12]

COCC(=O)N1CCc2cc(-c3csc(NC(=O)c4cc(OC)cc(OC)c4)n3)ccc21
inactive: outcome [1] | Potency [2] | Potency [3] | Potency [4] | Potency [5] | Potency [6] | Potency [7] | Potency [8] | Potency [9] | Potency [10] | Potency [11] | Potency [12]

O=S(=O)(NC1CCNCC1)c1cc(S(=O)(=O)c2ccccc2)ccc1C(F)(F)F
inactive: outcome [1] | Potency [2] | Potency [3] | Potency [4] | Potency [5] | Potency [6] | Potency [7] | Potency [8] | Potency [9] | Potency [10] | Potency [11] | Potency [12]

O=C(O)C[C@H]1CCC(=O)[C@@H]1C/C=C\CCOC1OC(CO)C(O)C(O)C1O (stereo not given in full)
inactive: outcome [1] | Potency [2] | Potency [3] | Potency [4] | Potency [5] | Potency [6] | Potency [7] | Potency [8] | Potency [9] | Potency [10] | Potency [11] | Potency [12]

CCn1c2ccccc2c2cc(CNC)ccc21
inactive: outcome [1] | Potency [2] | Potency [3] | Potency [4] | Potency [5] | Potency [6] | Potency [7] | Potency [8] | Potency [10] | Potency [13] | Potency [11] | Potency [12]

COc1cc(/C=C/C(=O)OC2CC(C)=C(C(=O)O)/C2=C/CO[C@@H]2O[C@H](CO)[C@@H](O)[C@H](O)[C@H]2O)ccc1O (stereo not given in full)
inactive: outcome [1] inactive [at 17.4 µM] | Potency [2] | Potency [3] | Potency [4] | Potency [5] | Potency [6] | Potency [7] | Potency [8] | Potency [9] | Potency [10] | Potency [11] | Potency [12]
